# According to PubChem BioAssay (EPA / NIEHS):
# Results filed as inconclusive are left out. Active and inactive are the calls of the source. How the source made its calls: active means hit-call score of the fitted dose curve at least 0.9, where 1 is the maximum; inconclusive means response in the unintended direction; inactive means score below 0.9.
# Tests used:
# [1] = target: Mitogen-activated protein kinase 3 (Homo sapiens) (UniProt P27361); test: NVS_ENZ_hMAPK3: NovaScreen (NVS) Enzymatic Assay for human Mitogen-Activated Protein Kinase 3 (MAPK 3) (AID 2283177)
# In short: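 Chemicals were first tested in duplicate at 25 uM, with hits re-run as concentration series (max 50 uM). Recombinant enzyme activity, measured 1 h post-dose in a cell-free format, was read by fluorescence/mobility shift relative to DMSO.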
# [2] = target: human Esterase Plasma (ES), BCHE (gene 590) (UniProt P06276); test: NVS_ENZ_hES: NovaScreen (NVS) Enzymatic Assay for human Esterase Plasma (ES) (AID 2283157)
# In short: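 Primary single-concentration screen at 25 uM in duplicate, then concentration-response to a 50 uM top dose. Human plasma esterase activity detected colorimetrically after 0.25 h incubation, with DMSO as baseline.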
# [3] = target: Collagenase 3 (Homo sapiens) (UniProt P45452); test: NVS_ENZ_hMMP13: NovaScreen (NVS) Enzymatic Assay for human Matrix Metalloproteinase-13 (MMP13) (AID 2283182)
# In short: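 Recombinant MMP13 cleaving fluorescent substrate, cell-free, measured 1 h after dosing. Primary duplicate screen at 25 uM; actives tested in concentration-response up to 50 uM; loss of signal relative to DMSO.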
# [4] = target: human Ephrin type-B Receptor 2 (EphB2), EPHB2 (gene 2048) (UniProt P29323); test: NVS_ENZ_hEphB2: NovaScreen (NVS) Enzymatic Assay for human Ephrin type-B Receptor 2 (EphB2) (AID 2283156)
# In short: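 Compounds were first tested in duplicate at 25 uM, with hits rerun singly in concentration series up to 50 uM. Enzyme activity on fluorescent substrate was read at 1 h by mobility-shift separation, scored as signal loss relative to DMSO.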
# [5] = target: human Matrix Metalloproteinase-2 (MMP2), MMP2 (gene 4313) (UniProt P08253); test: NVS_ENZ_hMMP2: NovaScreen (NVS) Enzymatic Assay for human Matrix Metalloproteinase-2 (MMP2) (AID 2283184)
# In short: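 Compounds first screened in duplicate at a single 25 uM, with actives followed up in concentration series. Recombinant human MMP2 cleaves a fluorogenic substrate; fluorescence taken at 1 h, inhibition fitted relative to DMSO.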
# [6] = target: human NIMA (Never In Mitosis Gene A)-Related Kinase 2 (NEK2), NEK2 (gene 4751) (UniProt P51955); test: NVS_ENZ_hNEK2: NovaScreen (NVS) Enzymatic Assay for human NIMA (Never In Mitosis Gene A)-Related Kinase 2 (NEK2) (AID 2283188)
# In short: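 Compounds were first screened in duplicate at 25 uM, with actives followed up in concentration series. Recombinant NEK2 activity, cell-free, was read 1 h after dosing by fluorescence intensity after mobility-shift separation. Signal loss was scored against DMSO.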
# [7] = target: Glycogen synthase kinase-3 beta (Homo sapiens) (UniProt P49841); test: NVS_ENZ_hGSK3b: NovaScreen (NVS) Enzymatic Assay for human Glycogen Synthase Kinase-3 beta (GSK3b) (AID 2283165)
# In short: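 Recombinant enzyme with specific fluorescent substrate, 1 h, product separated by electrophoretic mobility shift. Primary duplicate screen at 25 uM; actives (e.g. 30% inhibition) followed in singleton concentration-response to 50 uM. Signal loss fitted versus DMSO.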
# [8] = target: human MAP Kinase-Activated Protein Kinase 2 (MAPKAPK2), MAPKAPK2 (gene 9261) (UniProt P49137); test: NVS_ENZ_hMAPKAPK2: NovaScreen (NVS) Enzymatic Assay for human MAP Kinase-Activated Protein Kinase 2 (MAPKAPK2) (AID 2283178)
# In short: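 Chemicals screened in duplicate at 25 uM, then to 50 uM top concentration in concentration-response, against recombinant human MAPKAPK2; substrate conversion read 1 hr post-dosing by fluorescence after electrophoretic mobility-shift separation, loss-of-signal relative to DMSO.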
# [9] = target: human Mitogen-Activated Protein Kinase 1 (MAPK 1), MAPK1 (gene 5594) (UniProt P28482); test: NVS_ENZ_hMAPK1: NovaScreen (NVS) Enzymatic Assay for human Mitogen-Activated Protein Kinase 1 (MAPK 1) (AID 2283175)
# In short: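 Cell-free recombinant human MAPK1 enzymatic assay, fluorescence/electrophoretic mobility shift read at 1 h; loss of signal vs DMSO. Primary screen in duplicate at 25 uM; actives (e.g. ≥30% inhibition) run as concentration-response up to 50 uM.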
# [10] = target: Protein deacetylase HDAC6 (Homo sapiens) (UniProt Q9UBN7); test: NVS_ENZ_hHDAC6: NovaScreen (NVS) Enzymatic Assay for human Histone Deacetylase 6 (HDAC6) (AID 2283164)
# In short: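 Concentration-response runs up to 50 uM followed a duplicate 25 uM single-point screen. Deacetylase activity of recombinant human HDAC6 read by fluorescence after 1 h, with mobility-shift separation of substrate and product; DMSO as baseline.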
# [11] = target: human Matrix Metalloproteinase-9 (MMP9), MMP9 (gene 4318) (UniProt P14780); test: NVS_ENZ_hMMP9: NovaScreen (NVS) Enzymatic Assay for human Matrix Metalloproteinase-9 (MMP9) (AID 2283190);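 further: cell-free recombinant MMP9 protease activity read by fluorescent substrate signal; active means inhibition seen as loss of fluorescence signal versus DMSO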
# In short: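 Cell-free fluorescence-intensity enzyme activity assay using extracted protein, read 1 h after dosing. Loss of signal versus DMSO baseline indicates inhibition; primary screen in duplicate at 25 uM, actives followed up in concentration series.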
# [12] = target: human Fibroblast Growth Factor Receptor 1 (FGFR1), FGFR1 (gene 2260) (UniProt P11362); test: NVS_ENZ_hFGFR1: NovaScreen (NVS) Enzymatic Assay for human Fibroblast Growth Factor Receptor 1 (FGFR1) (AID 2283159)
# In short: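 Cell-free recombinant kinase with fluorescent substrate, product separated by electrophoretic mobility shift; read 1 hour after dosing, loss of signal relative to DMSO. Initial screen in duplicate at 25 uM, actives followed in concentration series.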
# [13] = target: Histone deacetylase 3 (Homo sapiens) (UniProt O15379); test: NVS_ENZ_hHDAC3: NovaScreen (NVS) Enzymatic Assay for human Histone Deacetylase 3 (HDAC3) (AID 2283163)
# In short: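 Cell-free enzyme format: loss of fluorescent product after mobility-shift separation, 1 h incubation, recombinant human HDAC3. Single 25 uM duplicate screen first, then concentration series to a 50 uM top for hits; DMSO as baseline.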
# [14] = target: human c-Jun N-terminal Kinases (JNK2), MAPK9 (gene 5601) (UniProt P45984); test: NVS_ENZ_hJNK2: NovaScreen (NVS) Enzymatic Assay for human c-Jun N-terminal Kinases (JNK2) (AID 2283171)
# In short: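 Chemicals first tested in duplicate at 25 uM, then in singleton concentration series up to 50 uM, against extracted JNK2 enzyme. Activity loss read by fluorescence with mobility-shift separation 1 h post-dose; DMSO baseline.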
# [15] = target: human Matrix Metalloproteinase-7 (MMP7), MMP7 (gene 4316) (UniProt P09237); test: NVS_ENZ_hMMP7: NovaScreen (NVS) Enzymatic Assay for human Matrix Metalloproteinase-7 (MMP7) (AID 2283183)
# In short: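 Compounds first tested at 25 uM in duplicate, then at up to 50 uM in concentration series if active. Protease activity measured by fluorescence intensity 1 h after dosing, with fitting relative to DMSO.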
# [16] = target: human Matrix Metalloproteinase-3 (MMP3), MMP3 (gene 4314) (UniProt P08254); test: NVS_ENZ_hMMP3: NovaScreen (NVS) Enzymatic Assay for human Matrix Metalloproteinase-3 (MMP3) (AID 2283185)
# In short: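 Fluorescent substrate turnover by recombinant MMP3 read after 1 h, signal loss scored against DMSO. Compounds first run in duplicate at 25 uM single dose, then actives confirmed by concentration series.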
# [17] = target: human Ephrin type-A Receptor 1 (EphA1), EPHA1 (gene 2041) (UniProt P21709); test: NVS_ENZ_hEphA1: NovaScreen (NVS) Enzymatic Assay for human Ephrin type-A Receptor 1 (EphA1) (AID 2283158);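 further: activity is signal loss versus DMSO meaning EphA1 kinase inhibition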
# In short: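 Cell-free enzymatic assay with recombinant EphA1 and fluorescent substrate; product separated by electrophoretic mobility shift, fluorescence intensity read 1 hour after dosing. Loss of signal versus DMSO baseline; primary duplicate screen at 25 uM, actives followed to 50 uM top concentration.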
# [18] = target: human LYN Proto-Oncogene, Src family Tyrosine Kinase (LynA), LYN (gene 4067) (UniProt P07948); test: NVS_ENZ_hLynA: NovaScreen (NVS) Enzymatic Assay for human LYN Proto-Oncogene, Src family Tyrosine Kinase (LynA) (AID 2283173)
# In short: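 Recombinant kinase with fluorescent substrate; product separated from substrate by electrophoretic mobility shift and read 1 h after dosing. Duplicate screen at 25 uM, then concentration-response up to 50 uM; activity scored as signal loss against DMSO.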
# [19] = target: human Janus Kinase 2 (Jak2), JAK2 (gene 3717) (UniProt O60674); test: NVS_ENZ_hJak2: NovaScreen (NVS) Enzymatic Assay for human Janus Kinase 2 (Jak2) (AID 2283169)
# In short: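 Single-point duplicate screen at 25 uM, with hits run in concentration series to a 50 uM top dose. Substrate-product separation by mobility shift with fluorescence detection, 1 h post-dosing; DMSO baseline.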
# [20] = target: human MET Proto-Oncogene, Receptor Tyrosine Kinase (MET), MET (gene 4233) (UniProt P08581); test: NVS_ENZ_hMet: NovaScreen (NVS) Enzymatic Assay for human MET Proto-Oncogene, Receptor Tyrosine Kinase (MET) (AID 2283180)
# In short: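 Hits from a 25 uM duplicate screen were retested in concentration series up to 50 uM. Enzyme activity was measured by fluorescence after electrophoretic separation of product from substrate, 1 h after compound addition, relative to DMSO.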
# Chain of human MAP Kinase-Activated Protein Kinase 2 (MAPKAPK2), MAPKAPK2 (gene 9261) (P49137 whole entry, looked up): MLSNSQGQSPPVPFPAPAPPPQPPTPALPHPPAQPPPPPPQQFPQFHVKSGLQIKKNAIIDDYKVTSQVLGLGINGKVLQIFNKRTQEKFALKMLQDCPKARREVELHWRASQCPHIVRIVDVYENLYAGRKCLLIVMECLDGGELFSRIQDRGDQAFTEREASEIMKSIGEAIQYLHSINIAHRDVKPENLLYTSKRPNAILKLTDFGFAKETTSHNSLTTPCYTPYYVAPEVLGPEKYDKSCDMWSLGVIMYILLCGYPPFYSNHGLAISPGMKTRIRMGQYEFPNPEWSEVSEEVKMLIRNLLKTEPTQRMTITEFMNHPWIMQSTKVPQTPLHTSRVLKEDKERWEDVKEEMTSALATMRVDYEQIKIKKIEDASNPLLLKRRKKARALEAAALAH
# Chain of human Matrix Metalloproteinase-2 (MMP2), MMP2 (gene 4313) (P08253 whole entry, looked up): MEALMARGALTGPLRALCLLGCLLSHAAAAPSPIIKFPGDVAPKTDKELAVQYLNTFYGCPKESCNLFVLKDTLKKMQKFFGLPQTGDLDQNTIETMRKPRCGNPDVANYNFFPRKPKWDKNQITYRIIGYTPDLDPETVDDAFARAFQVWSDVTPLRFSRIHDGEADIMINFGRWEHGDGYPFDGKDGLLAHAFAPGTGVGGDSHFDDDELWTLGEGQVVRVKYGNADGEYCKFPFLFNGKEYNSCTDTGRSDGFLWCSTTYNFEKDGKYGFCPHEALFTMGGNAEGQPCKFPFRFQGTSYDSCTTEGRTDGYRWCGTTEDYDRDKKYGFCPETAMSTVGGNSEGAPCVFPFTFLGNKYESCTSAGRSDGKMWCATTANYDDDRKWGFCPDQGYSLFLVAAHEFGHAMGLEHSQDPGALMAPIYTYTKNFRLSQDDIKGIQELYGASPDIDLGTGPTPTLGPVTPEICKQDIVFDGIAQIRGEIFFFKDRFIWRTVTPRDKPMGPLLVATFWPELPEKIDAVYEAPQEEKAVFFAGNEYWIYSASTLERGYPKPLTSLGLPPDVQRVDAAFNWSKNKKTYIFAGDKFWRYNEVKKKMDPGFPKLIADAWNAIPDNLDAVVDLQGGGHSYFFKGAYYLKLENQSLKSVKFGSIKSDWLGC
# Chain of human Matrix Metalloproteinase-7 (MMP7), MMP7 (gene 4316) (P09237 whole entry, looked up): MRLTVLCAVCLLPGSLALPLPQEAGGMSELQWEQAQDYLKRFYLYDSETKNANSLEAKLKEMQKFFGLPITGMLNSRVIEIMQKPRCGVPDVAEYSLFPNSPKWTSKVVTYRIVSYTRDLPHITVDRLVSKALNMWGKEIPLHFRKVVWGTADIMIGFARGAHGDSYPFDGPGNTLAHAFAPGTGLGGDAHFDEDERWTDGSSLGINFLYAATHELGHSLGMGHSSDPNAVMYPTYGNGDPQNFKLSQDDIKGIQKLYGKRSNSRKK
# Chain of Mitogen-activated protein kinase 3 (Homo sapiens) (P27361 whole entry, looked up): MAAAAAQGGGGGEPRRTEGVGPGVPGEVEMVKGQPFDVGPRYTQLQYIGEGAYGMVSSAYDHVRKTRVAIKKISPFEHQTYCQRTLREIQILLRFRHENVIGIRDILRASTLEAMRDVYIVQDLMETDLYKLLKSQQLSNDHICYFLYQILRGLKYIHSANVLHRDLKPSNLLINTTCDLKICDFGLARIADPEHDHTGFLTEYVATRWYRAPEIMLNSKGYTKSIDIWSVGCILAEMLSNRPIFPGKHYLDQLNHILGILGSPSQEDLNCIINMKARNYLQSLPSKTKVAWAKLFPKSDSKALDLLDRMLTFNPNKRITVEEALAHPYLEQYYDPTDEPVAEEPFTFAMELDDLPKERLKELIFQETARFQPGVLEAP
# Chain of human c-Jun N-terminal Kinases (JNK2), MAPK9 (gene 5601) (P45984 whole entry, looked up): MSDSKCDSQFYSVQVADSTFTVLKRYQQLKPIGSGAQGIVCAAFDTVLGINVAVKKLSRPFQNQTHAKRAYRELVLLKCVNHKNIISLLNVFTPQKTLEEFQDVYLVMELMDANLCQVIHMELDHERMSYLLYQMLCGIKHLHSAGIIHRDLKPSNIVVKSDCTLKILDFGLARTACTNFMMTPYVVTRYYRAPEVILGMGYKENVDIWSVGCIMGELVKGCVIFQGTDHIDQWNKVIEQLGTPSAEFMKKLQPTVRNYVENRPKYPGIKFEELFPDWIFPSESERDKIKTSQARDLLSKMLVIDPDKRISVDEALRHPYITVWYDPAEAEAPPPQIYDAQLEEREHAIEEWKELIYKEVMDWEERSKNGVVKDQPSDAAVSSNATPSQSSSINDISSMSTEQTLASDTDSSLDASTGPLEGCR
# Chain of human Matrix Metalloproteinase-9 (MMP9), MMP9 (gene 4318) (P14780 whole entry, looked up): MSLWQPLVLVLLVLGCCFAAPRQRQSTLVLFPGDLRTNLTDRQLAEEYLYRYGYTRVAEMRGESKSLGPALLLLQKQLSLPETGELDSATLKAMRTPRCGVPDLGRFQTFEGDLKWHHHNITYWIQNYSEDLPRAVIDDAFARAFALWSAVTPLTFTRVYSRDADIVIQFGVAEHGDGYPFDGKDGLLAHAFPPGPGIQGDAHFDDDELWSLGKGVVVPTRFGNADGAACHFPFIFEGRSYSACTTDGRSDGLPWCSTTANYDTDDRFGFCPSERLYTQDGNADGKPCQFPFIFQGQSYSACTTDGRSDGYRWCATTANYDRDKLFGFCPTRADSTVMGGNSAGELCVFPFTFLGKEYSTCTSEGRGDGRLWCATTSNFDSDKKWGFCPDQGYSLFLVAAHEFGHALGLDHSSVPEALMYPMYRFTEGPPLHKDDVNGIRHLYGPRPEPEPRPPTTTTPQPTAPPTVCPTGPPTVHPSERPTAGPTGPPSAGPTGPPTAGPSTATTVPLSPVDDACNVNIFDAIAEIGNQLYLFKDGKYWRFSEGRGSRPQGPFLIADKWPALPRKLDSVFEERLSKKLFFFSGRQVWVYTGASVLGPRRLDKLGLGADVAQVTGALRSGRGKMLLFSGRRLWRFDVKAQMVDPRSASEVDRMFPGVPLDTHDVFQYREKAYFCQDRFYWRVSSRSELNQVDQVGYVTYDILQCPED
# Chain of human Esterase Plasma (ES), BCHE (gene 590) (P06276 whole entry, looked up): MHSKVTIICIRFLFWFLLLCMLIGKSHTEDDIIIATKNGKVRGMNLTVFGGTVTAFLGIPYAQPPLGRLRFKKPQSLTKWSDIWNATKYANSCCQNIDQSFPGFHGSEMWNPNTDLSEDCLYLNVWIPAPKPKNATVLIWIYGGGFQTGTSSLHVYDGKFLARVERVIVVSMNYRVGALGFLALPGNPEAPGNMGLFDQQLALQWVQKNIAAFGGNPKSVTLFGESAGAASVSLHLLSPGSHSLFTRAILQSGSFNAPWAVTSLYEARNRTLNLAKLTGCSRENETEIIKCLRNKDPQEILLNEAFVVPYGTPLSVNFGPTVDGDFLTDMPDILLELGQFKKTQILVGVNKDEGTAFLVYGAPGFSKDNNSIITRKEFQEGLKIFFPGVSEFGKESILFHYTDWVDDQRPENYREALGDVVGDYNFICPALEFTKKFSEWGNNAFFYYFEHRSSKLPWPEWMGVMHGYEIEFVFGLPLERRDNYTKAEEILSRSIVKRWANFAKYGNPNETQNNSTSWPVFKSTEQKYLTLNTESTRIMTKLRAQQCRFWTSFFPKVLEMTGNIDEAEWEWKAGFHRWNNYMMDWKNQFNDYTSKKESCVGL
# Chain of human Mitogen-Activated Protein Kinase 1 (MAPK 1), MAPK1 (gene 5594) (P28482 whole entry, looked up): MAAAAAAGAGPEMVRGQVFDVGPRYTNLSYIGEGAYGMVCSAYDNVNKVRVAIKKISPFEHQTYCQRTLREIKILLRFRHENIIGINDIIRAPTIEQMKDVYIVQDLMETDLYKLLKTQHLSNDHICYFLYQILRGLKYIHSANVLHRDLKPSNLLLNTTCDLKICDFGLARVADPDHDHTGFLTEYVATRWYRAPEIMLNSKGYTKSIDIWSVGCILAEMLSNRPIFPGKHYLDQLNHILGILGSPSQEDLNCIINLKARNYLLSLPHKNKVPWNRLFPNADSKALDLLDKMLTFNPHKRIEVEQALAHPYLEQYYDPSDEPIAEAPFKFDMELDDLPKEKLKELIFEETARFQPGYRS
# Chain of human Ephrin type-A Receptor 1 (EphA1), EPHA1 (gene 2041) (P21709 whole entry, looked up): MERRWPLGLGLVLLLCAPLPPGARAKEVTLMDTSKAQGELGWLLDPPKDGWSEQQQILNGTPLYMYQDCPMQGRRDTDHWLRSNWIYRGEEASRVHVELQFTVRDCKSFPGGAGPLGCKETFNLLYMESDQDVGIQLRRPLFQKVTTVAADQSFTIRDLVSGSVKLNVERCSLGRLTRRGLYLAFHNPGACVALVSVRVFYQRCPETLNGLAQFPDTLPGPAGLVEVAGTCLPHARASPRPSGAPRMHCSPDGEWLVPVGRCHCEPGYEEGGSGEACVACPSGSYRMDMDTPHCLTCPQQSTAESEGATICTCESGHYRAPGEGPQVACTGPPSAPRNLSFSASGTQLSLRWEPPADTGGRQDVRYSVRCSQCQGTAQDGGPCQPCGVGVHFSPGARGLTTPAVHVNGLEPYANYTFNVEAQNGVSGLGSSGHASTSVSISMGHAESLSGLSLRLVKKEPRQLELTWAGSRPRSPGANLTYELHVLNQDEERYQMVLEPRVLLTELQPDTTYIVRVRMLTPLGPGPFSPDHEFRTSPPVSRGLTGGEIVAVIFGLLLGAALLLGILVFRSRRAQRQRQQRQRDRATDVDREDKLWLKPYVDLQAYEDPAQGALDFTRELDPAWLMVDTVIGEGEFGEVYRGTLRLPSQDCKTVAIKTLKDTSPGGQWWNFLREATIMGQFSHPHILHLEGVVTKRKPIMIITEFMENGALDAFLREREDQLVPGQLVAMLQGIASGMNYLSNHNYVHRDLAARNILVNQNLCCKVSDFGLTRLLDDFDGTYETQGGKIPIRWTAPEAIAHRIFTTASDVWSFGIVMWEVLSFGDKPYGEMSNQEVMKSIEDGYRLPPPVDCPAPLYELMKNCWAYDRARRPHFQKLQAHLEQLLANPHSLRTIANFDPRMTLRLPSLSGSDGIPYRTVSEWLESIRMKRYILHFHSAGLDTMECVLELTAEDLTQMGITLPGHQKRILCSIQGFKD
structure (smiles),measurement,setting,value
N#Cc1c(Cl)cccc1Cl,outcome,[1],inactive
CCCN(CC)CC1COC2(CCC(C(C)(C)C)CC2)O1 (centres undefined),outcome,[1],inactive
CCOP(=O)(OCC)Oc1nc(Cl)c(Cl)cc1Cl,AC50,[2],0.00463 µM (active)
O=C(O)c1c(Cl)ccc2cc(Cl)cnc12,AC50,[2],8.48 µM (active)
CN=C=S,outcome,[3],inactive
COC(=O)N(C(=O)N1CO[C@@]2(C(=O)OC)Cc3cc(Cl)ccc3C2=N1)c1ccc(OC(F)(F)F)cc1,outcome,[4],inactive
same,AC50,[5],9.53 µM (active)
same,outcome,[6],inactive
Cc1nc(N(C)C)nc(OC(=O)N(C)C)c1C,AC50,[2],16.9 µM (active)
Cc1cnc(C2=NC(C)(C(C)C)C(=O)N2)c(C(=O)O)c1 (centres undefined),outcome,[7],inactive
same,outcome,[8],inactive
CCNP(=S)(OC)O/C(C)=C/C(=O)OC(C)C (centres undefined),outcome,[1],inactive
CC(C)C1(C)N=C(c2ncccc2C(=O)O)NC1=O (centres undefined),outcome,[9],inactive
COP(=S)(OC)SCn1nnc2ccccc2c1=O,outcome,[10],inactive
same,outcome,[1],inactive
same,outcome,[11],inactive
O=C1C2CC=CCC2C(=O)N1SC(Cl)(Cl)Cl (centres undefined),outcome,[12],inactive
same,AC50,[13],7.99 µM (active)
same,AC50,[10],16.7 µM (active)
same,outcome,[14],inactive
COC(=O)NC(=S)Nc1ccccc1NC(=S)NC(=O)OC,outcome,[11],inactive
CS(=O)(=O)c1ccc(C(=O)C2C(=O)CCCC2=O)c([N+](=O)[O-])c1,AC50,[5],1.59 µM (active)
CC(C)(C)C(=O)C(Oc1ccc(Cl)cc1)n1cncn1 (centres undefined),outcome,[1],inactive
COC(=O)NS(=O)(=O)c1ccc(N)cc1,outcome,[14],inactive
same,outcome,[1],inactive
CCN(CC)C(=O)C(C)Oc1cccc2ccccc12 (centres undefined),AC50,[2],16.7 µM (active)
same,outcome,[11],inactive
CCN(CC)c1nc(C)cc(OP(=S)(OC)OC)n1,outcome,[15],inactive
same,outcome,[11],inactive
CCOP(=S)(OCC)Oc1nc(Cl)n(C(C)C)n1,AC50,[2],4.75 µM (active)
COC(=O)c1c(C(F)F)nc(C(F)(F)F)c(C2=NCCS2)c1CC(C)C,outcome,[15],inactive
same,outcome,[16],inactive
CCOC(=O)C(C)OC(=O)c1cc(Oc2ccc(C(F)(F)F)cc2Cl)ccc1[N+](=O)[O-] (centres undefined),AC50,[3],15.3 µM (active)
same,outcome,[5],inactive
CCCC(=NOCC)C1=C(O)CC(CC(C)SCC)CC1=O (centres undefined),AC50,[9],14.1 µM (active)
same,outcome,[8],inactive
CC(C)=CC1C(C(=O)OCc2coc(Cc3ccccc3)c2)C1(C)C (centres undefined),AC50,[15],6.48 µM (active)
same,outcome,[5],inactive
N#CN=C1SCCN1Cc1ccc(Cl)nc1,outcome,[15],inactive
N#Cc1c[nH]cc1-c1cccc2c1OC(F)(F)O2,outcome,[17],inactive
same,outcome,[18],inactive
CC1(C)CCC(=Cc2ccc(Cl)cc2)C1(O)Cn1cncn1 (centres undefined),outcome,[2],inactive
Clc1nc(Cl)nc(Nc2ccccc2Cl)n1,outcome,[17],inactive
same,outcome,[13],inactive
same,outcome,[7],inactive
same,outcome,[1],inactive
same,outcome,[8],inactive
same,outcome,[3],inactive
same,AC50,[15],7.57 µM (active)
Cc1c(COC(=O)[C@@H]2[C@H](/C=C(\Cl)C(F)(F)F)C2(C)C)cccc1-c1ccccc1,outcome,[3],inactive
Nc1cnn(-c2ccccc2)c(=O)c1Cl,outcome,[19],inactive
CC1(C)C(C=C(Cl)Cl)C1C(=O)OC(C#N)c1cccc(Oc2ccccc2)c1 (centres undefined),AC50,[3],11.8 µM (active)
same,AC50,[5],4.96 µM (active)
same,AC50,[11],13.4 µM (active)
Nc1c(Cl)c(Cl)nc(C(=O)O)c1Cl,outcome,[14],inactive
CN/C(=N\[N+](=O)[O-])NCc1cnc(Cl)s1,AC50,[20],22.2 µM (active)
Cn1c(-c2ccccc2)cc(-c2ccccc2)[n+]1C,AC50,[2],4.69 µM (active)
same,outcome,[6],inactive
COP(=O)(OC)O/C(C)=C/C(=O)N(C)C,AC50,[2],17.4 µM (active)
